Data taken from the supplement of paper PMC10849652.
Targets with a hit are over-represented here; the source holds about 7,900 in all. About 0.6% of all pairs of compound and target were hits.

Columns and labels:
Experiment in all cases: log2 fold change, soluble protein after heating vs DMSO (PISA); higher = thermal stabilisation; K562 cells, 10 uM, 30 min; active = over 0.2 and 3.5 SD of the protein, either way, in both replicates (recomputed)
[1] = compound: CN1CCN(c2nc(C3=C(c4c[nH]c5ccccc45)C(=O)NC3=O)c3ccccc3n2)CC1 [sotrastaurin]
Procedure, shortened: (§1)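 K562 cells at 2×10^6 cells/mL were treated for 30 min with 10 μM compound, and aliquots were heated for 3 min over 48°C-58°C before pooling. Extraction used PBS with 0.5% NP-40 at 4°C, and soluble protein was the supernatant after 21,000xg for 90 min, measured by TMTpro 16plex LC-MS/MS with channel sums equalised. Thermal stability values, relative to control samples and from duplicates, are log2 fold changes.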

[2] = compound: CN1CC[C@H](c2c(O)cc(O)c3c(=O)cc(-c4ccccc4Cl)oc23)[C@H](O)C1 [alvocidib]
Procedure, shortened: as §1

[3] = compound: CN1CCc2c(c3ccccc3n2Cc2ccc(C(=O)NO)cc2)C1 [Tubastatin A]
Procedure, shortened: as §1

[4] = compound: CNC(=O)C1=CC=CC=C1NC2=NC(=NC=C2Cl)NC3=C(C=C(C=C3)N4CCOCC4)OC
Procedure, shortened: as §1

[5] = compound: CNC(=O)c1ccc(Nc2ncc(C(F)(F)F)c(NCc3nccnc3N(C)S(C)(=O)=O)n2)cc1 [defactinib]
Procedure, shortened: as §1

[6] = compound: CNCc1ccc(-c2[nH]c3cc(F)cc4c3c2CCNC4=O)cc1 [rucaparib]
Procedure, shortened: as §1

[7] = compound: COC(=O)N[C@@H](C)CNc1nccc(-c2cn(C(C)C)nc2-c2cc(Cl)cc(NS(C)(=O)=O)c2F)n1 [encorafenib]
Procedure, shortened: as §1

[8] = compound: COC(=O)[C@H](CCSC)NC(=O)C1=C(C=C(C=C1)NC[C@H](CS)N)C2=CC=CC=C2
Procedure, shortened: as §1

[9] = compound: CN1CCN(CCOc2cc(OC3CCOCC3)c3c(Nc4c(Cl)ccc5c4OCO5)ncnc3c2)CC1 [saracatinib]
Procedure, shortened: as §1

[10] = compound: CNc1nc(-c2ccc3c(N)n[nH]c3c2)cc(N2C[C@@H](C(=O)NC3CCCCC3)CC[C@H]2C)n1
Procedure, shortened: as §1

Measured: log2 fold change

CCDC57 (UniProt Q2TAC2)
inactive: [1] 0.059 | [2] -0.055 | [3] 0.026 | [4] 0.04 | [5] 0.02 | [6] -0.15 | [7] 0.041 | [8] 0.007

CKS2 (UniProt P33552)
inactive: [9] -0.044 | [3] 0.031 | [6] 0.025 | [10] -0.101 | [7] 0.078

CNN1 (UniProt P51911)
UniProt P51911, sequence (P51911 whole entry, looked up): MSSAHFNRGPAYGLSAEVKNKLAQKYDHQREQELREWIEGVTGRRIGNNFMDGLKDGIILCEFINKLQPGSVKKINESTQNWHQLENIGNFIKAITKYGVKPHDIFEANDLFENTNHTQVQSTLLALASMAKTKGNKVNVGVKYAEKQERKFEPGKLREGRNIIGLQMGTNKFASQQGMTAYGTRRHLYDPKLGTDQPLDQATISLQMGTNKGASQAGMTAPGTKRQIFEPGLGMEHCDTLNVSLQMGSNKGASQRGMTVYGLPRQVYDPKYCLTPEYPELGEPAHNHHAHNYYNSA
inactive: [1] 0.15 | [2] -0.115 | [3] 0.126 | [5] -0.028 | [6] 0.102 | [7] -0.046 | [8] 0.043

CD68 (UniProt P34810)
inactive: [1] -0.031 | [4] 0.043

CCDC82 (UniProt Q8N4S0)
inactive: [9] 0 | [2] -0.065 | [3] 0.102 | [4] 0.03 | [5] -0.09 | [6] -0.069 | [10] -0.139 | [7] 0.021 | [8] -0.037

COPS3 isoform 2 (UniProt Q9UNS2)
UniProt Q9UNS2, sequence (Q9UNS2 whole entry, looked up): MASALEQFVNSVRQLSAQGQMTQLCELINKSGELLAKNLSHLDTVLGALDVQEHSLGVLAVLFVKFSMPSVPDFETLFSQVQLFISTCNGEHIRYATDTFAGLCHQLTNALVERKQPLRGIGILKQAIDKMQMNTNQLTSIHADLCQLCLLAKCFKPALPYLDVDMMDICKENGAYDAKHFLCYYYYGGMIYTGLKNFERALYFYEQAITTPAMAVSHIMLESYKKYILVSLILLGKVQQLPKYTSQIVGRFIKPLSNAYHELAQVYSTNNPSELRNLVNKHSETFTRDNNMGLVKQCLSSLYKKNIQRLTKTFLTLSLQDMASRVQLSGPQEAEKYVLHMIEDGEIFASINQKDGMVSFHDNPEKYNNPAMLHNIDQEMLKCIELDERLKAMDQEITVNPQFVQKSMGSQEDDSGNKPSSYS
inactive: [1] 0.134 | [3] -0.005 | [5] 0.109 | [6] -0.055 | [7] -0.041 | [8] 0.059

CFAP47 (UniProt Q6ZTR5)
UniProt Q6ZTR5, sequence (Q6ZTR5 whole entry, looked up): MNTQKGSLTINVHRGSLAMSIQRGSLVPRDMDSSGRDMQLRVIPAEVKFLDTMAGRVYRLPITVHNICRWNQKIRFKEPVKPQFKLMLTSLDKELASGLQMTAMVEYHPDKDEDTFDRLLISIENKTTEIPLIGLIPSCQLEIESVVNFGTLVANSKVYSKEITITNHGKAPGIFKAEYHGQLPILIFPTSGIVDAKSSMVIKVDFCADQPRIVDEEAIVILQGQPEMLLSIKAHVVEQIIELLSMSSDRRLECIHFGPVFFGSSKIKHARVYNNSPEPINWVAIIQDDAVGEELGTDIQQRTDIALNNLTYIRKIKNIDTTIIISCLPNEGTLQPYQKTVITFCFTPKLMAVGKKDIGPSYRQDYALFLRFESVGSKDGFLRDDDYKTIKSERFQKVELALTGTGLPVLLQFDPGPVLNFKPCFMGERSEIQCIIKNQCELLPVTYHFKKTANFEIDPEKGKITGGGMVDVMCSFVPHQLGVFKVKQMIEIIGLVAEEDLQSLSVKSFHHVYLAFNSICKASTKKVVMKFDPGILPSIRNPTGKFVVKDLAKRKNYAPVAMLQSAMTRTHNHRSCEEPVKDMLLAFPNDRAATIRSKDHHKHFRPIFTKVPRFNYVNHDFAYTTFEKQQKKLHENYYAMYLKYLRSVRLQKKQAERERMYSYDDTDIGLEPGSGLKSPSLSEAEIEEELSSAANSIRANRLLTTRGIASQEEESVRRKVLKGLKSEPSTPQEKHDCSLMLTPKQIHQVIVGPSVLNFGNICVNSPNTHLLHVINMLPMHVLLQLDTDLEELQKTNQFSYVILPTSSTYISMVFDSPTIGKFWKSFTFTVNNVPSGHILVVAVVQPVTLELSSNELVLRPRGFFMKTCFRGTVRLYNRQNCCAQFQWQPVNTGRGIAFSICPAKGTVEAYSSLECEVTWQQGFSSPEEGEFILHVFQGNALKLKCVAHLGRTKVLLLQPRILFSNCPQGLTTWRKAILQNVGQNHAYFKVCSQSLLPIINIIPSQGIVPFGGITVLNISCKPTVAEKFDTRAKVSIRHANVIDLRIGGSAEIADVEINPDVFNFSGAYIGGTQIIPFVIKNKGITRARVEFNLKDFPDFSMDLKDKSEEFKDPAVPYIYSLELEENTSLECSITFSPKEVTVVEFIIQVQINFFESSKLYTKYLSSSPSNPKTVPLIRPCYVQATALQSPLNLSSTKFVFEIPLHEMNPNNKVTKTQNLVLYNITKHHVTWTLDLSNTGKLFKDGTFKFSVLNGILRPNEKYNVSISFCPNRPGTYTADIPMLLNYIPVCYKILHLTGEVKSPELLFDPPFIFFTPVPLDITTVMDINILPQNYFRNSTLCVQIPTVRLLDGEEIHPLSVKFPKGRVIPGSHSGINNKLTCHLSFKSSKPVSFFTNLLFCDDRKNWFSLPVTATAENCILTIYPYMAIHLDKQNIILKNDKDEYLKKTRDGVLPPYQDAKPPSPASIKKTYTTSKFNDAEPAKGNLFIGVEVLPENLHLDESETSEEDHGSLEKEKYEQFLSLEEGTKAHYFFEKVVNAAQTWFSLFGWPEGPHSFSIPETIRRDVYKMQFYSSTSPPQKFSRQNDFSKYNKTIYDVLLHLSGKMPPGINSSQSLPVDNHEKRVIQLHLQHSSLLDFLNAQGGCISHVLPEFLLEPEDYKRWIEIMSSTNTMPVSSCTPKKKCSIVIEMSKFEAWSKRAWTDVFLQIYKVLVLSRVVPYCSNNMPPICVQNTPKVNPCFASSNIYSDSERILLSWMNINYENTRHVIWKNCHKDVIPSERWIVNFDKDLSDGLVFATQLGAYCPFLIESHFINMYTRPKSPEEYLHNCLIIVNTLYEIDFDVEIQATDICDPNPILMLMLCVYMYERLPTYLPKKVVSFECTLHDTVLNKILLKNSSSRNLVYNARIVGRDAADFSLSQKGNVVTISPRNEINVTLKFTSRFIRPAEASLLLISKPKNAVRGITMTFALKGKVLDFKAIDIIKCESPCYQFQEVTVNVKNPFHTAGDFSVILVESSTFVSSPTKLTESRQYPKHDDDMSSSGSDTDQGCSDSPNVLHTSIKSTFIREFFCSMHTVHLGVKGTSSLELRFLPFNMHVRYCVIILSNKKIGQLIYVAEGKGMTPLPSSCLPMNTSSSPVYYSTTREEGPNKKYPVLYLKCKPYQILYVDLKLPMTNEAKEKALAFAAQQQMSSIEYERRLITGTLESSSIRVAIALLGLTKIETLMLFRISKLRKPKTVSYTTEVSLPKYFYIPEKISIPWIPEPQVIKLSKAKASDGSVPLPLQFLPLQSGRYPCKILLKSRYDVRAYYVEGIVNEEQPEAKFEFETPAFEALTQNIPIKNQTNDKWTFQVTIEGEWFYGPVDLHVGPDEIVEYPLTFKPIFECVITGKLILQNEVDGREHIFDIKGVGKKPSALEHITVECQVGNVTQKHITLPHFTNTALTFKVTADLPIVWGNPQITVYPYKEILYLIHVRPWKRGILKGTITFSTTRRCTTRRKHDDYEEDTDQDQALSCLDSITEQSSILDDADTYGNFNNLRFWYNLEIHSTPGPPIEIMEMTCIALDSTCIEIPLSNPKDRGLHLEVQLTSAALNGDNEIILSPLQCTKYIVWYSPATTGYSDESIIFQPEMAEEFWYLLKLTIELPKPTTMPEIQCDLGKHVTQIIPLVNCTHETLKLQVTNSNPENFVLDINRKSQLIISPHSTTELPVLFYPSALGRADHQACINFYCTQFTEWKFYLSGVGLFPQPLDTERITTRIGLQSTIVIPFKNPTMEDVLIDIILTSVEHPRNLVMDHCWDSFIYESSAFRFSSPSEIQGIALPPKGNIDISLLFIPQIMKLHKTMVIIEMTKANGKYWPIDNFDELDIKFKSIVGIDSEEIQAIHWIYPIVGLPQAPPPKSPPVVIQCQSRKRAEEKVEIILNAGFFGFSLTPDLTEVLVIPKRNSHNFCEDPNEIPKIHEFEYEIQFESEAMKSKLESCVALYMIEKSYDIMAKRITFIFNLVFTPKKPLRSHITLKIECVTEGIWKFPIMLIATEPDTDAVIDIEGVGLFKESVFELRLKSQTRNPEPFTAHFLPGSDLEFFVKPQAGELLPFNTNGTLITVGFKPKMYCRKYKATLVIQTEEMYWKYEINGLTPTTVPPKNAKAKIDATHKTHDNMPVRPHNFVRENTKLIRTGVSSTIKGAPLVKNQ
inactive: [9] 0.001 | [5] -0.063 | [6] -0.062 | [10] -0.142 | [7] -0.173 | [8] 0.084

CPNE5 (UniProt Q9HCH3)
inactive: [2] 0.134 | [3] 0.082 | [4] 0.049

CEMIP2 (UniProt Q9UHN6)
inactive: [9] -0.104 | [2] -0.055 | [3] -0.005 | [4] 0.032 | [5] 0.017 | [6] 0.046 | [10] -0.026 | [7] -0.1 | [8] 0.029

CS (UniProt F8VU34)
inactive: [6] 0.268 | [7] 0.158

CLASP2 (UniProt O75122)
inactive: [2] -0.069 | [4] 0 | [6] 0 | [7] 0.098

CNOT4 isoform 9 (UniProt O95628)
inactive: [9] 0.077 | [2] 0 | [3] -0.027 | [4] 0.187 | [5] -0.129 | [6] -0.057 | [10] -0.021 | [7] -0.05 | [8] 0.038

CRTC2 (UniProt Q53ET0)
UniProt Q53ET0, sequence (Q53ET0 whole entry, looked up): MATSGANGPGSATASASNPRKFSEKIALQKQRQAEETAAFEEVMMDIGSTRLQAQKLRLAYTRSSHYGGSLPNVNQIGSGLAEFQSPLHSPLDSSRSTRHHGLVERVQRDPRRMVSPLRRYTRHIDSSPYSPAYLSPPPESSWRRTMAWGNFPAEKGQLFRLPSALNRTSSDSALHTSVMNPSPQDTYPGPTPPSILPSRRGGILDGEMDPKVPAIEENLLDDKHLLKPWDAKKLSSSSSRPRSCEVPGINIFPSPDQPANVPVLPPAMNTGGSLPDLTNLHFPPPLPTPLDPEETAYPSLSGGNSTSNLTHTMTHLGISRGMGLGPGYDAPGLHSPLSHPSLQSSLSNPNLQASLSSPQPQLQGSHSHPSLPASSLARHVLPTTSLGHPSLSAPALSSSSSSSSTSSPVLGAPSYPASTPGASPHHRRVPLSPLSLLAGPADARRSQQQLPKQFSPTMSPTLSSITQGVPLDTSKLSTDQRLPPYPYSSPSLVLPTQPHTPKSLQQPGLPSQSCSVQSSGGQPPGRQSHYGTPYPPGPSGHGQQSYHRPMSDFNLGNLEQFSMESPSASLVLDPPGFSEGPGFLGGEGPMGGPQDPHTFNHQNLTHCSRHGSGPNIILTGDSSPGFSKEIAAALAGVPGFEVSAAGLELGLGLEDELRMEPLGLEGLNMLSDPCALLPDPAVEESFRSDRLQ
inactive: [1] -0.09 | [3] -0.031 | [4] -0.269 | [5] -0.218 | [6] 0.053 | [7] -0.026 | [8] -0.103

CDC25B isoform 4 (UniProt P30305)
inactive: [1] -0.018 | [2] -0.031 | [4] -0.019 | [5] -0.25 | [6] 0.054 | [7] -0.059 | [8] 0.087

CREB3L2 (UniProt Q70SY1)
inactive: [2] -0.242 | [3] 0.282 | [4] -0.19 | [5] -0.039 | [8] -0.172

C5orf30 (UniProt Q96GV9)
inactive: [3] 0.502

COMMD1 (UniProt Q8N668)
UniProt Q8N668, sequence (Q8N668 whole entry, looked up): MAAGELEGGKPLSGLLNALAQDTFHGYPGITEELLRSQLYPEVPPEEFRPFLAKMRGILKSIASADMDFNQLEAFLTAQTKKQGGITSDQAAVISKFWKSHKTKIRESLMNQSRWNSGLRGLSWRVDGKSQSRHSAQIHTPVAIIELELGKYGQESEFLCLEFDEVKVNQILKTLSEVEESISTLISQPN
inactive: [1] -0.038 | [3] -0.213 | [4] 0.119 | [5] -0.151 | [6] 0.15 | [7] -0.028 | [8] 0.092

CLN3 (UniProt Q13286)
inactive: [9] 0.046 | [2] 0.107 | [3] 0.065 | [4] 0.004 | [5] -0.039 | [6] 0.082 | [10] -0.097 | [7] -0.053 | [8] 0.149

C1D (UniProt Q13901)
UniProt Q13901, sequence (Q13901 whole entry, looked up): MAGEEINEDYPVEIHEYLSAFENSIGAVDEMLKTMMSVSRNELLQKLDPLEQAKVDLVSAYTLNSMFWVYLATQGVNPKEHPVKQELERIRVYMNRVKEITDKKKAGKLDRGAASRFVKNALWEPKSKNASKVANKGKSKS
inactive: [1] 0.005 | [3] 0.079 | [4] 0.001 | [5] 0.042 | [6] -0.005 | [7] 0.009 | [8] 0.091

COMMD3-BMI1 (UniProt R4GMX3)
inactive: [1] -0.024 | [2] 0.05 | [3] -0.074

CNRIP1 (UniProt Q96F85)
inactive: [4] 0.053

CCNL1 (UniProt Q9UK58)
inactive: [4] -0.179

CEBPZOS (UniProt A8MTT3)
UniProt A8MTT3, sequence (A8MTT3 whole entry, looked up): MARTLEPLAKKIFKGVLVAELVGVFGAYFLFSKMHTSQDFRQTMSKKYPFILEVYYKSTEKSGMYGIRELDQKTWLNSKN
inactive: [9] 0.079 | [3] -0.06 | [4] 0.039 | [5] -0.012 | [6] 0.159 | [10] -0.032 | [7] -0.038 | [8] -0.02
